# Article PMC5540273 (PLoS ONE, 2017)
# System: CDKL1
# 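Note: kd values determined as follow-up on hits from a single-replicate KINOMEscan panel screen.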
row,Structure (SMILES),Kd
1,NS(=O)(=O)c1cccc(N/C=C2\C(=O)Nc3ccc(S(=O)(=O)Cc4c(Cl)cccc4Cl)cc32)c1 [GSK398099],> 10 µM
2,Cc1ccc(NC(=O)Nc2ccc(Cl)c(C(F)(F)F)c2)cc1-c1ccc(C(=O)Nc2ccncc2)cc1 [GSK1398470],> 10 µM
3,Cn1cnc2c(N)ncnc21 [SKF-97623],> 10 µM
4,COc1ccc(Nc2nccc(N3CCC(NC(=O)C(C)c4ccc(Cl)cc4)C3)n2)cc1 (stereo not shown) [GSK1379735],> 10 µM
5,CNC(=O)c1ccc(C)c(-n2c(C)cc(OCc3ccc(F)cc3F)c(Br)c2=O)c1,> 10 µM
6,Cn1cncc1C(=O)NC1CCN(c2ccnc(Nc3ccc(F)cc3)n2)C1 (stereo not shown) [GSK1379717],> 10 µM
7,Cn1cncc1-c1cc2c(Nc3ccc(OCc4ccccc4)cc3)ncnc2cn1 [GW281179],> 10 µM
8,Cc1c(Cn2c(C)c(C)n3c(=O)cc(N4CCOCC4)nc23)cccc1C(F)(F)F [GSK2328680],> 10 µM

# System: CDKL2
row,Structure (SMILES),Kd
1,O=C(Nc1n[nH]c2cc(-c3ccsc3)ccc12)C1CC1 [SB-732932],0.1 µM
2,O=C(Nc1n[nH]c2nc(-c3cccs3)c(Br)cc12)C1CCCC1 [SB-743341],0.33 µM
3,COC(=O)c1cccc(NC(=O)NC2CCN(c3ccnc(Nc4ccc(F)cc4)n3)C2)c1 (stereo not shown) [GSK1379725],0.68 µM
4,O=C(Nc1n[nH]c2nc(-c3cccs3)c(Br)cc12)C1CC1 [SB-735297],0.14 µM

# System: CHEK1
row,Structure (SMILES),Kd
1,CS(=O)(=O)CCNCc1nc(-c2ccc3ncnc(Nc4ccc(OCc5ccccc5)c(Cl)c4)c3c2)cs1.Cl [GW582764],> 10 µM
2,COc1ccc(Nc2nccc(-c3ccc(NC(=O)c4cc5cc(F)ccc5[nH]4)cc3)n2)cc1 [GSK1229496],> 10 µM
3,COc1ccc(Nc2nccc(N3CCC(NC(=O)c4cc5ccccc5s4)C3)n2)cc1 (stereo not shown) [GSK1379738],> 10 µM
4,COC(=O)C(Cc1ccccc1)NC(=O)NC1CCN(c2ccnc(Nc3ccc(F)cc3)n2)C1 (stereo not shown) [GSK1379714],> 10 µM
5,Cc1ccccc1-c1cc(-c2c[nH]nc2-c2ccccn2)ccn1 [GW680061],> 10 µM
6,FC(F)(F)c1ccccc1-c1cc(-c2c[nH]nc2-c2ccccn2)ccn1 [GW679396],> 10 µM
7,COc1cccc(C2=C(Nc3cc(Cl)c(O)c(Cl)c3)C(=O)NC2=O)c1 [SB-390767],> 10 µM

# System: CHEK2
row,Structure (SMILES),Kd
1,CC(C)c1cc(-c2ccc3c(N)n[nH]c3c2)nc(N)n1 [GSK2250882],0.32 µM
2,COc1ccc(Nc2nccc(NCCNC(=O)Nc3cc(C)ccc3C)n2)cc1 [GSK1379899],> 10 µM
3,CNc1cc(-c2ccc3c(N)n[nH]c3c2)nc(N)n1 [GSK2224810],2 µM
